Growth data for 7 molecules are collected here from PubChem BioAssay (NCI).

Holding throughout (experiment): NCI-60 one-dose screen, 48 h (100 = growth as untreated, 0 = no growth, -100 = all killed)
What all share (settings): 10 µM unless noted

Assay [1] relates to NCI-H23 lung.
The subject of assay [2] is NCI-H226 lung.
The subject of assay [3] is NCI-H322M lung.
Assay [4] relates to HOP-62 NSCLC.
Assay [5] relates to NCI-H460 lung.
Assay [6] has as its system HOP-92 NSCLC.
For assay [7], the system named is NCI-H522 lung.
In assay [8] the test system is A549/ATCC NSCLC.
The test system of assay [9] is 786-0 renal.
The subject of assay [10] is COLO 205 colon.
Assay [11] concerns DU-145 prostate.
For assay [12], the system named is K-562 leukemia.
The subject of assay [13] is MALME-3M melanoma.
For assay [14], the system named is MDA-MB-231 breast.
Assay [15] has as its system RXF 393 renal.
Assay [16] deals with SF-268 CNS.
The subject of assay [17] is SF-295 CNS.
For assay [18], the system named is SF-539 CNS.
Assay [19] has as its system UACC-257 melanoma.
The test system of assay [20] is M14 melanoma.

The panel holds about 83,000 compounds, 20% with a hit somewhere; the sample as a whole holds those more often.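 Negative percent growth values reflect cell death: -40 means 40% of the cells present at the start died, and -100 means all died.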 A number with no mark means an inactive call. Activity calls are given as the source filed them. Rule for the calls: active = growth percent below 10; inactive = the rest.

Take `CSc1ccc(N2C(=N)C(=S)N(c3ccc(C)cc3)C2=O)cc1`: the growth is 98.3% in assay [1]; 96.3% in assay [2]; 99% in assay [3]; 86.2% in assay [4]; 102% in assay [5]; 90% in [6]. The growth in assay [7] is 80.5%; in [8] it was 87.6%; in assay [9] it was 91.5%; in assay [10] it was 98%; in assay [11], 104%; in assay [12], 82%. Also, the growth in assay [13] is 94.4%; in [14] it was 101%; in [15] it was 113%; in assay [16], 90.7%; in assay [17], 96.1%; in assay [18], 92.8%. For the same molecule, the growth in [19] is 99.7%; in assay [20], 86.1%.
For `COc1ccc(/C=C(/C(=O)N2CCNCC2)c2cc(OC)c(OC)c(OC)c2)cc1O`, the growth in assay [1] was 49.9%; in assay [2], 88.7%; in assay [3] it was 50%; in assay [4], 56.4%; in assay [5], 37.6%; in [6], 48.7%. For the same molecule, the growth in [7] was 0.313% (active); in assay [8], 41.6%; in [9], 95.5%; in [10] it was 25.9%; in assay [11] it was 27%; in assay [12], 22%. Also, the growth in [13] is 46.6%; in assay [14], 58.2%; in assay [15], 7.47% (active); in assay [16], 49.5%; in assay [17] it was 66.3%; in [18] it was 6.82% (active). In addition, the growth in assay [19] was 27%; in assay [20], 38%.
Regarding `C[N+]1=C(/C=C/c2ccccc2Cl)C(C)(C)c2ccccc21`, the growth in assay [1] was 74.3%; in assay [2], 80%; in assay [3] it was 98.6%; in [4], 98.7%; in assay [5] it was 103%; in assay [6], 90.1%. The growth is 81.8% in [7]; 92.5% in assay [8]; 95.9% in assay [9]; 95.9% in [10]; 94.5% in assay [11]; 77.3% in assay [12]. The growth in assay [13] is 98.4%; in assay [14] it was 98%; in assay [15], 89.2%; in assay [16], 96.7%; in assay [17], 103%; in assay [18], 101%. Besides, the values for the growth in assay [19] and in assay [20] were 92% and 97.8%, respectively.
On to `CN(C)/C(N)=N/N=C(\c1ccccc1)c1ccccn1`, for which the growth in assay [1] is 95.7%; in [2], 97.3%; in assay [3], 83.1%; in assay [4], 110%; in assay [5] it was 101%; in [6], 87.2%. Further, the growth in [7] was 95.5%; in assay [8], 107%; in assay [9], 99.9%; in assay [10], 106%; in [11], 97.7%; in [12], 96.7%. The growth is 93.3% in assay [13]; 88.1% in [14]; 98.5% in assay [15]; 92.6% in assay [16]; 106% in assay [17]; 103% in assay [18]. In addition, the growth in [19] is 112%; in assay [20] it was 93%.
In the case of `CCSc1ccnc(N)n1`, the growth is 120% in assay [1]; 101% in assay [2]; 106% in assay [3]; 94% in assay [4]; 113% in assay [5]; 98% in assay [6]. For the same molecule, the growth was 105% in assay [7]; 118% in assay [8]; 98.3% in [9]; 125% in [10]; 105% in assay [11]; 121% in assay [12]. Besides, the growth in [13] was 86.3%; in assay [14] it was 104%; in assay [15], 125%; in assay [16] it was 93.9%; in assay [17], 105%; in [18], 105%. The growth in assay [19] was 102%; in assay [20], 112%.
Regarding `CCOc1ccc(/C=C/C(=O)c2cccc(OCCCOc3cccc(C(=O)/C=C/c4ccc(OCC)cc4)c3)c2)cc1`, the growth in assay [1] was 83.9%; in assay [2], 73.8%; in assay [3], 84.5%; in assay [4] it was 107%; in [5] it was 65.4%; in assay [6] it was 91.6%. Also, the growth in assay [7] was 74%; in assay [8], 85.4%; in assay [9], 100%; in assay [10], 116%; in [11] it was 82.8%; in assay [12], 69.9%. For the same molecule, the growth was 100% in [13]; 83.3% in assay [14]; 105% in assay [15]; 85.3% in assay [16]; 76.4% in assay [17]; 110% in [18]. Moreover, the growth is 82.7% in assay [19] and 69% in assay [20].
For the molecule `Cc1ccc(O)c(NC(=O)c2cccc(Nc3ccnc(C(F)(F)F)c3)c2)c1`, the growth in assay [1] was 44.1%; in [2], 44.8%; in assay [3] it was 86.5%; in [4] it was 85.6%; in [5], 55.4%; in assay [6], 77.6%. For the same molecule, the growth in [7] was 43.1%; in assay [8], 60.3%; in assay [9] it was 50%; in [10], 128%; in assay [11] it was 80.9%; in [12], 40.9%. Further, the growth in assay [13] was 70.1%; in assay [14], 58.9%; in assay [15], 91.2%; in assay [16], 76.6%; in [17], 40.3%; in [18], 72.6%. The growth is 58.7% in [19] and 68.4% in assay [20].
